{"source": "PubChem BioAssay AID492948", "about": "(National Center for Advancing Translational Sciences (NCATS), 2010)", "note": "Results filed as inconclusive are left out. Active and inactive are the calls of the source. Calls come from the whole dose curve; as a rule, active = well fitted activation curve with a large enough effect; inconclusive = small, poorly fitted or top-dose-only effect; inactive = no such curve, though single readings can be large or run the other way. Potency is the fitted concentration of half-maximal effect.", "data": [{"test": "qHTS Assay for Agonists of the Relaxin Receptor RXFP1: V1B Hit Validation;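 note: counter-screen in HEK293 cells expressing V1B rather than RXFP1 for selectivity; nearly all actives have a fitted effect of over 65% in size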;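 for activation: cAMP accumulation with PDE4 inhibitor Ro 20-1724 present during compound exposure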", "settings": "HEK293 V1B cells, cAMP TR-FRET, 30 min; series mostly up to 115 µM", "method_in_brief": "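cAMP accumulation, read by TR-FRET competition after lysis, in V1B-expressing HEK293 cells given compound for 30 min at 37C with Ro 20174 present. Responses scaled between buffer basal and 29 nM porcine relaxin; Hill-equation EC50.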", "values": [{"smiles": "CCN(CC)S(=O)(=O)c1ccc2c(c1)nc(SCc1nc3ccsc3c(=O)[nH]1)n2CC", "Potency": "0.245 µM (active)"}, {"smiles": "O=C(O)c1cc(-c2ccc(Br)s2)nc2ccccc12", "Potency": "3.46 µM (active)"}, {"smiles": "CN(CC(=O)Nc1ccccc1Cl)C(=O)COC(=O)Cc1c(F)cccc1Cl", "Potency": "inactive"}, {"smiles": "CC1CCN(S(=O)(=O)c2ccc3nc(N4CCN(c5ccccc5)CC4)ccc3c2)CC1", "Potency": "13.8 µM (active)"}, {"smiles": "O=C(O)c1ccc(CN2C(=O)c3ccc(C(=O)O)cc3C2=O)cc1", "Potency": "inactive"}, {"smiles": "Cn1c(N)c(C(=O)CSc2nnc(NC3CCCCC3)s2)c(=O)n(C)c1=O", "Potency": "inactive"}, {"smiles": "CN(C)S(=O)(=O)c1ccc(C(=O)OCC(=O)Nc2cccnc2Cl)cc1", "Potency": "19.4 µM (active)"}, {"smiles": "Cc1ccc2[nH]c3c(=S)nc[nH]c3c2c1", "Potency": "6.15 µM (active)"}, {"smiles": "COc1ccc(CC(=O)N/N=C/c2cccnc2)cc1OC", "Potency": "inactive"}, {"smiles": "COc1ccc(CNC(=O)CN2C(=O)NC(C)(c3cccc(Br)c3)C2=O)cc1", "note": "(configuration not stated)", "Potency": "inactive"}, {"smiles": "NC(=S)c1cc2ccc(O)cc2oc1=O", "Potency": "4.35 µM (active)"}, {"smiles": "COc1ccc(OC)c(CNC(=O)C2CCN(C(=O)N(C)C)CC2)c1", "Potency": "inactive"}, {"smiles": "Cc1cc(C)n2nc(C(=O)Nc3ccc4c(c3)OCCO4)nc2n1", "Potency": "6.15 µM (active)"}, {"smiles": "O=C(Nc1ccccc1C(=O)N1CCOCC1)c1ccco1", "Potency": "inactive"}, {"smiles": "Cc1cc(C(=O)OCC(=O)c2ccc(Br)s2)no1", "Potency": "21.8 µM (active)"}, {"smiles": "CCC(=O)Nc1ccc(-n2nnnc2SCC(=O)NNC(=O)c2ccco2)cc1", "Potency": "inactive"}, {"smiles": "CCOC(=O)CNC(=O)CSc1ccc2nnc(-c3cccnc3)n2n1", "Potency": "inactive"}, {"smiles": "CCOc1ccc2cc(C#N)c(SCC(=O)NC(C)CC)nc2c1", "note": "(configuration not stated)", "Potency": "5.48 µM (active)"}, {"smiles": "COCCNC(=O)NC(=O)COC(=O)C12CC3CC(CC(NC(C)=O)(C3)C1)C2", "Potency": "inactive"}, {"smiles": "COc1ccc(S(=O)(=O)N2CCOCC2)cc1NC(=O)CSc1ncnc2ccccc12", "Potency": "13.8 µM (active)"}, {"smiles": "c1ccc(COn2nnc3ccccc32)c(COn2nnc3ccccc32)c1", "Potency": "inactive"}, {"smiles": "COc1ccc(/C=C2/SC(=O)N(CC(=O)Nc3cc(C)on3)C2=O)cc1OC", "Potency": "inactive"}, {"smiles": "Cn1c(=O)c2sccc2n2c(CCCC(=O)NCc3cccnc3)nnc12", "Potency": "19.4 µM (active)"}, {"smiles": "Cc1noc(NS(=O)(=O)c2ccc(N3Cc4ccccc4C3=O)cc2)c1C", "Potency": "11.9 µM (active)"}, {"smiles": "Cc1cc(C)c(C(=O)CSc2n[nH]c(=O)n2C2CC2)cc1C", "Potency": "inactive"}, {"smiles": "CC1(C)O[C@@H]2[C@H](O1)[C@@H](COS(=O)(=O)O)O[C@H]2n1cnc2c(N)ncnc21", "Potency": "3.88 µM (active)"}, {"smiles": "CCn1c(SCC(=O)Nc2ccc(NC(C)=O)cc2)nc2c1c(=O)n(C)c(=O)n2C", "Potency": "30.9 µM (active)"}, {"smiles": "Cc1ccc(CN(C)C(=O)c2ccc3c(c2)NC(=O)CS3)o1", "Potency": "inactive"}, {"smiles": "Cc1cccc(-c2nnc(SCC(=O)NC3CC3)n2C)c1", "Potency": "inactive"}, {"smiles": "C=CCOc1c(Cl)cc(CNc2ccc(N(C)C)cc2)cc1OC", "Potency": "inactive"}, {"smiles": "CC(=O)C1C(c2ccccc2)c2c(noc2C)CC1(C)O", "note": "(configuration not stated)", "Potency": "inactive"}, {"smiles": "COc1ccc(CN2C(=O)c3cccnc3C2=O)cc1S(=O)(=O)NC1CCCCC1", "Potency": "34.6 µM (active)"}, {"smiles": "CCN(CC)S(=O)(=O)c1ccc(C)c(NC(=O)Cn2cnc3cc([N+](=O)[O-])ccc3c2=O)c1", "Potency": "34.6 µM (active)"}, {"smiles": "C[C@H](Cc1ccccc1)Nc1ncnc2c1ncn2[C@@H]1O[C@H](CO)[C@@H](O)[C@H]1O", "Potency": "21.9 µM (active)"}, {"smiles": "O=[N+]([O-])c1cc2c(c(CSc3nnc4ccccn34)c1)OCOC2", "Potency": "12.3 µM (active)"}, {"smiles": "O=C(NC1CCCCCC1)c1cc2c(=O)n3ccccc3nc2s1", "Potency": "38.9 µM (active)"}, {"smiles": "COc1ccc(Cl)cc1-c1n[nH]c(=S)o1", "Potency": "4.35 µM (active)"}]}]}
